Laboratory results reported in paper PMC5540273 (PLoS ONE, 2017).
Read-outs that look alike come from different tables or passages of the source.

What was measured:
DMPK = conditions: concentration: 1 μM, replicates: in singlicate; n = 1
DRAK1 = tested on: T1, DRAK1; conditions: concentration: 1 μM, replicates: in singlicate; n = 1
T1 construct: gene STK17A

DRAK2 = tested on: T2, DRAK2; conditions: concentration: 1 μM, replicates: in singlicate; n = 1
T2 construct: gene STK17B

DYRK1A = conditions: concentration: 1 μM, replicates: in singlicate; n = 1
DYRK1B = conditions: n = 1
DYRK2 = conditions: concentration: 1 μM, replicates: in singlicate; n = 1
EGFR = conditions: concentration: 1 μM, replicates: in singlicate; n = 1
EIF2AK1 = conditions: concentration: 1 μM, replicates: in singlicate; n = 1
EPHA1 = conditions: concentration: 1 μM, replicates: in singlicate; n = 1
EPHA2 = conditions: concentration: 1 μM, replicates: in singlicate; n = 1
EPHA3 = conditions: concentration: 1 μM, replicates: in singlicate; n = 1
EPHA4 = conditions: concentration: 1 μM, replicates: in singlicate; n = 1
EPHA5 = conditions: concentration: 1 μM, replicates: in singlicate; n = 1
EPHA6 = conditions: n = 1
EPHA7 = conditions: concentration: 1 μM, replicates: in singlicate; n = 1
EPHA8 = conditions: concentration: 1 μM, replicates: in singlicate; n = 1
EPHB1 = conditions: concentration: 1 μM, replicates: in singlicate; n = 1
EPHB2 = conditions: concentration: 1 μM, replicates: in singlicate; n = 1
EPHB3 = conditions: concentration: 1 μM, replicates: in singlicate; n = 1
EPHB4 = conditions: concentration: 1 μM, replicates: in singlicate; n = 1
[1] = concentration: 1 μM, replicates: in singlicate
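Note: KINOMEscan kinase panel screen.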

O=c1cc(N2CCOCC2)nc2n(Cc3cccc(Cl)c3Cl)c(C3CC3)nn12 [GSK2358994]
%Inh (DMPK): 0%
%Inh (DRAK1): 11%
%Inh (DRAK2): 9%
%Inh (DYRK1A): 2%
%Inh (DYRK1B; 1 µM): 0%
%Inh (DYRK2): 1%
%Inh (EGFR): 0%
%Inh (EIF2AK1): 0%
%Inh (EPHA1): 7%
%Inh (EPHA2): 0%
%Inh (EPHA3): 0%
%Inh (EPHA4): 11%
%Inh (EPHA5): 6%
%Inh (EPHA6; 1 µM): 0%
%Inh (EPHA7): 0%
%Inh (EPHA8): 9%
%Inh (EPHB1): 0%
%Inh (EPHB2): 0%
%Inh (EPHB3): 7%
%Inh (EPHB4): 3%

COCCNC(=O)c1ccc(-c2cc(C(=O)NC3CC3)cc(F)c2C)cc1 [GW868318]
%Inh (DMPK): 20%
%Inh (DRAK1): 13%
%Inh (DRAK2): 0%
%Inh (DYRK1A): 9%
%Inh (DYRK1B; [1]): 21%
%Inh (DYRK2): 28%
%Inh (EGFR): 21%
%Inh (EIF2AK1): 22%
%Inh (EPHA1): 29%
%Inh (EPHA2): 7%
%Inh (EPHA3): 38%
%Inh (EPHA4): 21%
%Inh (EPHA5): 25%
%Inh (EPHA6; [1]): 30%
%Inh (EPHA7): 4%
%Inh (EPHA8): 12%
%Inh (EPHB1): 16%
%Inh (EPHB2): 7%
%Inh (EPHB3): 23%
%Inh (EPHB4): 32%

CN1c2ccc(NCc3ccc(F)cc3)cc2-c2c(cnn2C)S1(=O)=O
%Inh (DMPK): 0%
%Inh (DRAK1): 0%
%Inh (DRAK2): 0%
%Inh (DYRK1A): 0%
%Inh (DYRK1B; [1]): 16%
%Inh (DYRK2): 0%
%Inh (EGFR): 0%
%Inh (EIF2AK1): 0%
%Inh (EPHA1): 0%
%Inh (EPHA2): 12%
%Inh (EPHA3): 0%
%Inh (EPHA4): 0%
%Inh (EPHA5): 0%
%Inh (EPHA6; [1]): 0%
%Inh (EPHA7): 0%
%Inh (EPHA8): 0%
%Inh (EPHB1): 0%
%Inh (EPHB2): 0%
%Inh (EPHB3): 6%
%Inh (EPHB4): 0%

O=C(NCCNc1ccnc(Nc2ccc(F)cc2)n1)c1cc2ccccc2s1 [GSK1379874]
%Inh (DMPK): 0%
%Inh (DRAK1): 8%
%Inh (DRAK2): 33%
%Inh (DYRK1A): 2%
%Inh (DYRK1B; [1]): 17%
%Inh (DYRK2): 15%
%Inh (EGFR): 23%
%Inh (EIF2AK1): 0%
%Inh (EPHA1): 10%
%Inh (EPHA2): 30%
%Inh (EPHA3): 0%
%Inh (EPHA4): 0%
%Inh (EPHA5): 0%
%Inh (EPHA6; [1]): 0%
%Inh (EPHA7): 6%
%Inh (EPHA8): 18%
%Inh (EPHB1): 0%
%Inh (EPHB2): 0%
%Inh (EPHB3): 12%
%Inh (EPHB4): 0%

CN(C1=C(c2ccccc2)C(=O)NC1=O)c1ccccc1 [SB-334860]
%Inh (DMPK): 0%
%Inh (DRAK1): 3%
%Inh (DRAK2): 0%
%Inh (DYRK1A): 10%
%Inh (DYRK1B; [1]): 9%
%Inh (DYRK2): 10%
%Inh (EGFR): 27%
%Inh (EIF2AK1): 6%
%Inh (EPHA1): 6%
%Inh (EPHA2): 1%
%Inh (EPHA3): 24%
%Inh (EPHA4): 6%
%Inh (EPHA5): 6%
%Inh (EPHA6; [1]): 10%
%Inh (EPHA7): 2%
%Inh (EPHA8): 6%
%Inh (EPHB1): 8%
%Inh (EPHB2): 20%
%Inh (EPHB3): 11%
%Inh (EPHB4): 9%

NS(=O)(=O)c1cccc(-c2ccc3ncc(N4CCOCC4)nc3c2)c1 [GSK1535721]
%Inh (DMPK): 0%
%Inh (DRAK1): 0%
%Inh (DRAK2): 0%
%Inh (DYRK1A): 0%
%Inh (DYRK1B; [1]): 4%
%Inh (DYRK2): 28%
%Inh (EGFR): 12%
%Inh (EIF2AK1): 0%
%Inh (EPHA1): 0%
%Inh (EPHA2): 7%
%Inh (EPHA3): 11%
%Inh (EPHA4): 8%
%Inh (EPHA5): 0%
%Inh (EPHA6; [1]): 8%
%Inh (EPHA7): 3%
%Inh (EPHA8): 11%
%Inh (EPHB1): 5%
%Inh (EPHB2): 6%
%Inh (EPHB3): 9%
%Inh (EPHB4): 17%

CCCCCc1nc2c(N)ncnc2n1CCCCC [SKF-97255]
%Inh (DMPK): 0%
%Inh (DRAK1): 0%
%Inh (DRAK2): 11%
%Inh (DYRK1A): 0%
%Inh (DYRK1B; [1]): 0%
%Inh (DYRK2): 27%
%Inh (EGFR): 0%
%Inh (EIF2AK1): 0%
%Inh (EPHA1): 0%
%Inh (EPHA2): 0%
%Inh (EPHA3): 0%
%Inh (EPHA4): 10%
%Inh (EPHA5): 0%
%Inh (EPHA6; [1]): 5%
%Inh (EPHA7): 0%
%Inh (EPHA8): 0%
%Inh (EPHB1): 5%
%Inh (EPHB2): 0%
%Inh (EPHB3): 5%
%Inh (EPHB4): 0%

Cc1nnc(-c2ccc(C)c(-c3ccc(C(=O)Nc4ccc(NS(C)(=O)=O)cc4)cc3)c2)o1 [GW702865]
%Inh (DMPK): 0%
%Inh (DRAK1): 0%
%Inh (DRAK2): 0%
%Inh (DYRK1A): 0%
%Inh (DYRK1B; [1]): 1%
%Inh (DYRK2): 0%
%Inh (EGFR): 13%
%Inh (EIF2AK1): 0%
%Inh (EPHA1): 0%
%Inh (EPHA2): 16%
%Inh (EPHA3): 8%
%Inh (EPHA4): 0%
%Inh (EPHA5): 0%
%Inh (EPHA6; [1]): 0%
%Inh (EPHA7): 0%
%Inh (EPHA8): 3%
%Inh (EPHB1): 6%
%Inh (EPHB2): 10%
%Inh (EPHB3): 0%
%Inh (EPHB4): 5%

Cl.Oc1cccc(Nc2ccnc3cc(-c4ccncc4)ccc23)c1 [GW494601]
%Inh (DMPK): 0%
%Inh (DRAK1): 11%
%Inh (DRAK2): 0%
%Inh (DYRK1A): 25%
%Inh (DYRK1B; [1]): 7%
%Inh (DYRK2): 43%
%Inh (EGFR): 76%
%Inh (EIF2AK1): 0%
%Inh (EPHA1): 98.8%
%Inh (EPHA2): 84%
%Inh (EPHA3): 76%
%Inh (EPHA4): 84%
%Inh (EPHA5): 95.3%
%Inh (EPHA6; [1]): 88%
%Inh (EPHA7): 0%
%Inh (EPHA8): 97%
%Inh (EPHB1): 96.2%
%Inh (EPHB2): 70%
%Inh (EPHB3): 27%
%Inh (EPHB4): 94.2%

c1ccc(-c2n[nH]cc2-c2ccnc3ccccc23)nc1 [GW271431]
%Inh (DMPK): 2%
%Inh (DRAK1): 19%
%Inh (DRAK2): 18%
%Inh (DYRK1A): 17%
%Inh (DYRK1B; [1]): 20%
%Inh (DYRK2): 0%
%Inh (EGFR): 35%
%Inh (EIF2AK1): 14%
%Inh (EPHA1): 16%
%Inh (EPHA2): 4%
%Inh (EPHA3): 14%
%Inh (EPHA4): 2%
%Inh (EPHA5): 0%
%Inh (EPHA6; [1]): 1%
%Inh (EPHA7): 6%
%Inh (EPHA8): 9%
%Inh (EPHB1): 32%
%Inh (EPHB2): 0%
%Inh (EPHB3): 7%
%Inh (EPHB4): 11%

Nc1nccc(-c2c(-c3ccc(F)cc3)ncn2C2CCN(CC(F)(F)F)CC2)n1 [SB-236560]
%Inh (DMPK): 11%
%Inh (DRAK1): 0%
%Inh (DRAK2): 1%
%Inh (DYRK1A): 5%
%Inh (DYRK1B; [1]): 28%
%Inh (DYRK2): 0%
%Inh (EGFR): 29%
%Inh (EIF2AK1): 20%
%Inh (EPHA1): 0%
%Inh (EPHA2): 0%
%Inh (EPHA3): 0%
%Inh (EPHA4): 0%
%Inh (EPHA5): 0%
%Inh (EPHA6; [1]): 0%
%Inh (EPHA7): 0%
%Inh (EPHA8): 0%
%Inh (EPHB1): 0%
%Inh (EPHB2): 14%
%Inh (EPHB3): 0%
%Inh (EPHB4): 0%
